# Several values for one entry are separate records, joined by “and”; a condition that tells them apart may be missing. Identical values can stand only once. Results filed as inconclusive are left out. A call without a number means that no potency is given here. Some compounds were tested as several samples or in several runs, with calls that do not always agree. Activity calls are given as the source filed them. Unless noted, calls follow the shape of the dose curve; as a rule, active = well fitted curve in the direction sought with a large enough effect in the repeat runs; inconclusive = weak or mixed curves; inactive = no such curve, though single readings can be large; an effect the other way counts as inactive or inconclusive. Starred links: 1 amine or outer side, 2 acyl side, 3 side chain; linkers in the order of their positions; H or OH if unused. Positions of bridges follow the written chain, without caps; N, C: chain ends. Non-standard residues stand in square brackets, D forms with d. Residues, ends and D or L forms follow the SMILES beside them. Chains are numbered I, II in the order given. Actinocin(9to1) = Cc1c2oc3c(C)ccc(C(=O)[*:1])c3nc-2c(C(=O)[*:2])c(N)c1=O; NMeV = CN[C@H](C(=O)O)C(C)C; Sar = CNCC(=O)O
# Assays:
# [1] = qHTS assay to identify small molecule agonists of the vitamin D receptor (VDR) signaling pathway - cell viability counter screen (AID 743224); also: nearly all actives have a fitted effect of over 50% in size; also: potency is read from the fitted curve at half-maximal effect
# In short: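 Plated VDR-bla cells (4 h, 37C) received compound, incubated 16 h, then LiveBLAzer substrate 2 h RT; CellTiter-Glo added afterwards, luminescence read at 30 min.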
# [2] = qHTS assay to identify small molecule antagonists of the vitamin D receptor (VDR) signaling pathway - cell viability counter screen (AID 743225); also: nearly all actives have a fitted effect of over 50% in size; also: potency is read from the fitted curve at half-maximal effect
# In short: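 Cells (VDR-UAS-bla HEK 293T) are plated, rested 4 h at 37C, dosed with compound and 3 nM final 1-alpha,25-dihydroxy vitamin D3, and incubated 16 h. Viability is taken from CellTiter-Glo luminescence in the reporter wells.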
# [3] = qHTS assay to identify small molecule agonists of the NFkB signaling pathway - cell viability counter screen (AID 1159515; calls by dose curve; also: nearly all actives have a fitted effect of over 55% in size; also: potency is read from the fitted curve at half-maximal effect)
# In short: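 Using the same wells as the NFkB reporter read, ME-180 NFkB-bla cells given compounds for 5 hr were assessed for viability via CellTiter-Glo, with luminescence taken after a 30 min room-temperature incubation.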
# [4] = qHTS assay to identify small molecule agonists of the endoplasmic reticulum stress response signaling pathway - cell viability counter screen (AID 1159517; calls by dose curve; also: nearly all actives have a fitted effect of over 50% in size; also: potency is read from the fitted curve at half-maximal effect)
# In short: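 CellTiter-Glo was added to wells already read for beta-lactamase FRET, and luminescence was recorded 30 min later. Cells: ESRE-bla HeLa, 1,500 per well, compound exposure 5 hr at 37 C.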
# [5] = qHTS assay to identify small molecule antagonists of the retinoid-related orphan receptor gamma (ROR-gamma) signaling pathway - cell viability counter screen (AID 1159520); also: nearly all actives have a fitted effect of over 50% in size; also: potency is read from the fitted curve at half-maximal effect
# In short: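 Tet-on ROR gamma CHO cells (1,000/well) were plated 4 hr, given compounds in DMSO for 2 hr at 37 C, then induced with 1 uM final doxycycline for 16 hr. Viability was read as ATP by CellTiter-Glo luminescence after 30 min.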
# [6] = biological target: Nuclear receptor ROR-gamma (Homo sapiens) (UniProt P51449); experiment: qHTS assay to identify small molecule antagonists of the retinoid-related orphan receptor gamma (ROR-gamma) signaling pathway (AID 1159521; also: nearly all actives have a fitted effect of over 50% in size; also: potency is read from the fitted curve at half-maximal effect)
# In short: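 RORγ antagonism is scored from reduced reporter luminescence in Tet-on CHO cells. Induction used 1 uM final doxycycline hyclate for 16 h at 37 C, following a 2 h compound exposure.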
# [7] = qHTS assay to identify small molecule agonists of the AP-1 signaling pathway - cell viability counter screen (AID 1159525; calls by dose curve; also: nearly all actives have a fitted effect of over 55% in size; also: potency is read from the fitted curve at half-maximal effect)
# In short: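 ME-180 AP-1-bla, 2500 cells/well, Opti-MEM + 0.5% dialyzed FBS; overnight 37 °C; cpd 15-pt titration, 5 h 37 °C; CellTiter-Glo 30 min RT; luminescence read; normalised to TOAB and DMSO controls.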
# [8] = qHTS assay to identify small molecule agonists of the AP-1 signaling pathway (AID 1159526; calls by dose curve; also: potency is read from the fitted curve at half-maximal effect)
# [9] = qHTS assay to identify small molecule agonists of the endoplasmic reticulum stress response signaling pathway (AID 1159516; active = well fitted activation curve with a large enough effect in the signal ratio in the repeat runs, not every such curve was filed as active; the % refers to the signal ratio)
# In short: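 An ESRE-bla HeLa cell assay: compounds were pin-transferred from DMSO onto overnight-plated cells and left 5 hr at 37 C. Substrate was then loaded for 2 hr at room temperature before reading fluorescence at 460 nm and 530 nm.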
# [10] = biological target: Retinoic acid receptor RXR-alpha (Homo sapiens) (UniProt P19793); experiment: qHTS assay to identify small molecule agonists of the RXR signaling pathway (AID 1159527; calls by dose curve; also: nearly all actives have a fitted effect of over 35% in size)
# Sequence of Retinoic acid receptor RXR-alpha (Homo sapiens) (P19793 whole entry, looked up): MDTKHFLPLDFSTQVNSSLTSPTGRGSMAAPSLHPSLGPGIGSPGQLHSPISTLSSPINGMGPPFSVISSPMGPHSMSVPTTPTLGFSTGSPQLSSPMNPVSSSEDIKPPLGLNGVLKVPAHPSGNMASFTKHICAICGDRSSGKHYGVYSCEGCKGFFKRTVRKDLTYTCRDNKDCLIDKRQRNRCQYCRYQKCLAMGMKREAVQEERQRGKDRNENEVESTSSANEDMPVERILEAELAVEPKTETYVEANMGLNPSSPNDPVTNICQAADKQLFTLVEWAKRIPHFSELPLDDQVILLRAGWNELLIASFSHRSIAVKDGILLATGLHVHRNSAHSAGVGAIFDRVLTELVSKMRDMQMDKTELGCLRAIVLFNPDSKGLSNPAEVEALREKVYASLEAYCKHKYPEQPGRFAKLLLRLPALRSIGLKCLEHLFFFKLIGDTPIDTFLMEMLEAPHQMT
# In short: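 qHTS of the Tox21 10K library in GeneBLAzer RXR-alpha HEK 293T cells carrying a beta-lactamase reporter […]; 16 hr treatment, 9-cis retinoic acid as agonist control, FRET read-out.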
Structure (SMILES),Potency [1],Potency [2],Potency [3],Potency [4],Potency [5],Potency [6],Potency [7],Potency [8],outcome [9],Potency [10]
Cc1cc(Cc2cc(C)cc(C(C)(C)C)c2O)c(O)c(C(C)(C)C)c1,9.82 µM (active) and 13.8 µM (active),19.6 µM (active) and 19.5 µM (active),11 µM (active) and 17.4 µM (active),17.5 µM (active) and 21.9 µM (active),21.8 µM (active) and 30.6 µM (active),19.4 µM (active) and 27.3 µM (active),11 µM (active) and 13.8 µM (active),–,–,–
Nc1ccc2cc3ccccc3cc2c1,inactive,inactive,inactive,inactive,inactive,inactive,inactive,inactive,–,–
O=C(Nc1ccccc1SSc1ccccc1NC(=O)c1ccccc1)c1ccccc1,12.4 µM (active) and 12.3 µM (active),–,inactive,inactive,24.3 µM (active),8.68 µM (active) and 17.2 µM (active),inactive,–,–,–
CNCCC(Oc1ccc(C(F)(F)F)cc1)c1ccccc1 (stereo not given),48.4 µM (active) and inactive,–,–,inactive,inactive,–,inactive,–,inactive,–
Oc1c(Cl)cc(Cl)c(Cl)c1Cc1c(O)c(Cl)cc(Cl)c1Cl,24.5 µM (active) and 21.9 µM (active) and 2.66 µM (active),54.8 µM (active) and 27.5 µM (active) and 9.52 µM (active),34.6 µM (active) and 43.6 µM (active),17.3 µM (active) and 49 µM (active),1.53 µM (active) and 1.93 µM (active) and 1.68 µM (active),966 nM (active) and 1.37 µM (active) and 841 nM (active),27.5 µM (active),–,–,–
Cc1ccc(S(=O)(=O)Oc2ccc(N=Nc3ccc(-c4ccc(N=Nc5c(O)ccc6cc(S(=O)(=O)O)cc(S(=O)(=O)O)c56)c(C)c4)cc3C)cc2)cc1,inactive,inactive,inactive,inactive,inactive,–,inactive,–,–,inactive
CCCCC(CC)COC(=O)CC(C(=O)OCC(CC)CCCC)S(=O)(=O)O (stereo not given),42 µM (active) and 43.6 µM (active),21.1 µM (active) and 15.5 µM (active),47.1 µM (active) and 49 µM (active),–,inactive,inactive,42 µM (active) and 49 µM (active),–,–,–
Cc1cc(OCCOCC[N+](C)(C)Cc2ccccc2)ccc1C(C)(C)CC(C)(C)C,17.3 µM (active) and 26.6 µM (active),13.7 µM (active) and 19 µM (active),38.7 µM (active) and 26.8 µM (active),19.4 µM (active),68.2 µM (active) and 29.8 µM (active),60.8 µM (active) and 29.8 µM (active),34.5 µM (active) and 26.8 µM (active),–,–,–
CC(C)(c1ccccc1)c1ccc(Nc2ccc(C(C)(C)c3ccccc3)cc2)cc1,inactive,inactive,inactive,inactive,inactive,24.3 µM (active) and inactive,inactive,–,–,–
Nc1cc(Cl)c(-c2cc(Cl)c(N)cc2Cl)cc1Cl,49 µM (active),21.9 µM (active),48.9 µM (active) and 54.9 µM (active),54.9 µM (active),61.1 µM (active),7.69 µM (active) and 7.7 µM (active),38.9 µM (active) and 54.9 µM (active),–,–,–
"Cc1c2oc3c(C)ccc(C(=O)N[C@@H]4C(=O)N[C@H](C(C)C)C(=O)N5CCC[C@H]5C(=O)N(C)CC(=O)N(C)[C@@H](C(C)C)C(=O)O[C@@H]4C)c3nc-2c(C(=O)N[C@@H]2C(=O)N[C@H](C(C)C)C(=O)N3CCC[C@H]3C(=O)N(C)CC(=O)N(C)[C@@H](C(C)C)C(=O)O[C@@H]2C)c(N)c1=O (I: T[dV]P[Sar][NMeV] / II: T[dV]P[Sar][NMeV]; ester I:1-I:C, II:1-II:C; linker I:N-II:N via Actinocin(9to1))",26.8 µM (active) and inactive,inactive,inactive,26.8 nM (active) and 107 nM (active),59.4 nM (active) and 59.6 nM (active),29.8 nM (active) and 188 nM (active),inactive,–,–,–
O=C(O[C@@H]1Cc2c(O)cc(O)cc2O[C@@H]1c1cc(O)c(O)c(O)c1)c1cc(O)c(O)c(O)c1,inactive,inactive,inactive,inactive,inactive,–,inactive,–,–,inactive
Oc1c(Cl)cc(Cl)cc1Sc1cc(Cl)cc(Cl)c1O,21.9 µM (active) and 44.4 µM (active) and inactive,24.6 µM (active) and 55.9 µM (active) and 43.6 µM (active),55.1 µM (active) and inactive,55.1 µM (active) and 55.9 µM (active) and 49 µM (active),15.4 µM (active) and 21.7 µM (active),–,49.1 µM (active) and 49 µM (active) and inactive,–,–,–
BrC1CCC(Br)C(Br)CCC(Br)C(Br)CCC1Br (stereo not given),18.5 µM (active),16.5 µM (active),inactive,inactive,43.1 µM (active),27.2 µM (active) and 58 µM (active),inactive,–,–,inactive
c1cc(C(c2ccc(OCC3CO3)cc2)C(c2ccc(OCC3CO3)cc2)c2ccc(OCC3CO3)cc2)ccc1OCC1CO1 (stereo not given),inactive,inactive,inactive,inactive,inactive,–,inactive,–,–,–
c1ccc2c(c1)-c1cccc3c1c-2cc1ccccc13,inactive,inactive,inactive,inactive,53.2 µM (active),–,–,17 µM (active) and 38.9 µM (active),–,–
CCOc1ccc2c(c1)C(C)=CC(C)(C)N2,inactive,inactive,inactive,inactive,inactive,inactive,inactive,–,–,–
CCN(CC)CCOc1ccc(/C(=C(\Cl)c2ccccc2)c2ccccc2)cc1,19.9 µM (active) and 26.6 µM (active),22.3 µM (active) and 21.3 µM (active),44.6 µM (active) and 23.9 µM (active),–,31.3 µM (active),19.7 µM (active) and 26.6 µM (active),17.7 µM (active),–,–,–
CCCCCCCCCCCCc1ccccc1O,10.8 µM (active) and 19.5 µM (active),17.2 µM (active) and 21.9 µM (active),19.2 µM (active) and 21.9 µM (active),17.2 µM (active) and 24.5 µM (active),60.3 µM (active) and 27.3 µM (active),67.7 µM (active) and 24.3 µM (active),13.6 µM (active) and 17.4 µM (active),–,–,–
CC(C)CCCCCCc1ccc(O)cc1,19.8 µM (active) and 30.9 µM (active),31.4 µM (active) and 38.9 µM (active),39.6 µM (active) and 38.9 µM (active),35.3 µM (active) and 54.9 µM (active),24.8 µM (active),2.48 µM (active),25 µM (active) and 49 µM (active),–,–,–
CC[C@H]1CN2CCc3cc(OC)c(OC)cc3[C@@H]2C[C@@H]1C[C@H]1NCCc2cc(OC)c(OC)cc21,19.6 µM (active) and inactive,inactive,inactive,6.94 µM (active) and 4.25 µM (active),–,173 nM (active) and 750 nM (active),inactive,–,–,–
NC(=Nc1ccccc1)Nc1ccccc1,inactive,inactive,inactive,inactive,inactive,inactive,inactive,–,–,–
CC(=O)C1=C(C)[C@@H]2C[C@@]3(C1)[C@H](C)CC[C@H]3C2(C)C,inactive,inactive,inactive,–,inactive,inactive,inactive,inactive,–,inactive
Oc1ccc(Cl)cc1Cc1cc(Cl)ccc1O,11.2 µM (active) and 38.9 µM (active),28 µM (active) and 6.74 µM (active),inactive,54.9 µM (active) and inactive,24.8 µM (active),–,55.9 µM (active),–,–,inactive
CCCCCC(=O)O[C@]1(C(C)=O)CC[C@H]2[C@@H]3CCC4=CC(=O)CC[C@]4(C)[C@H]3CC[C@@]21C,43.4 µM (active) and inactive,43.4 µM (active) and 23.9 µM (active),inactive,inactive,60.7 µM (active),27.1 µM (active) and 23.7 µM (active),inactive,inactive,–,–

# — PubChem BioAssay (Tox21)
